Source: PubChem BioAssay
A selection: hits, their analogues and other compounds. The true share with any hit is near 2.3%.
Mcl1-Bid inh – Mcl-1/Bid binding inhibitors, primary screen, biochemical, TR-FRET, 1536-well. Induced myeloid leukemia cell differentiation protein Mcl-1 (Homo sapiens), Q07820. TR-FRET Mcl-1/Bid-Dy647 peptide binding. inhibition, % at 21.7 µM. 220,000 tested, 0.97% active. AID 1021, 2008;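 active = compounds that cut the binding signal by more than half at the single screening dose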;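 note: His-tagged Mcl-1 with europium anti-His antibody binding Bid BH3 peptide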
Mcl-1 Bim block – inhibitors of Bim peptide binding to Mcl-1, primary screen, biochemical, bead-based flow cytometry, multiplex; Induced myeloid leukemia cell differentiation protein Mcl-1 (Homo sapiens), Q07820; Bim peptide-Mcl-1 binding; inhibition, % at 10 µM; 190,000 tested, 0.1% active; AID 1009, 2008; in the data active = inhibition above about 40%
MCL1-BIM inh – inhibitors of MCL1 binding to BIM-BH3, primary screen, biochemical, fluorescence polarization; Induced myeloid leukemia cell differentiation protein Mcl-1 (Homo sapiens), Q07820; GST-MCL1 / FITC-Bim-BH3 fluorescence polarization; inhibition, % at 10.9 µM; 320,000 tested, 0.68% active; AID 2057, 2009;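 active = inhibition above the mean inhibition of all tested compounds plus 3 SD, set per campaign, cut at about 40% in these data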;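 note: higher means more loss of mP so more displacement of Bim peptide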
BCLXL inh – inhibitors of human Bcl-xL, primary screen, biochemical, fluorescence polarization, HTS; Bcl-2-like protein 1 (Homo sapiens), Q07817; GST-Bcl-xL / FITC-Bim BH3 peptide fluorescence polarization; inhibition, % at 10.9 µM; 320,000 tested, 0.7% active; AID 2129, 2009;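 active = inhibition above the mean of all tested compounds plus 3 SD, cutoff set per campaign, cut at about 30% in these data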;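 note: inhibitors lower millipolarization by displacing the labeled peptide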
Target sequence (Q07817 whole entry, looked up): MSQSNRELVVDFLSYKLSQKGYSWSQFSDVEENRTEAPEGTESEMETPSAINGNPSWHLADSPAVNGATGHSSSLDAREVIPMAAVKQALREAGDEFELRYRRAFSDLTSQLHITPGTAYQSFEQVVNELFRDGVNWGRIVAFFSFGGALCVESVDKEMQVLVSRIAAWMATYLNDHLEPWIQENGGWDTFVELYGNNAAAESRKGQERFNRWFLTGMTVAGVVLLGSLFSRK
Mcl1 Noxa PPI – Mcl-1/Noxa binding inhibitors, primary screen, biochemical, TR-FRET, 1536-well. TR-FRET Mcl-1/Noxa peptide binding, 2 h. inhibition, % at 21.7 µM. 220,000 tested, 1.5% active;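 active = compounds that cut the protein-peptide binding signal by more than 50% relative to plate controls in a single-dose test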;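 note: His-tagged Mcl-1 with rhodamine Noxa BH3 peptide and terbium anti-His antibody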
GLD-1 TGE inh – GLD-1/TGE RNA complex disruptors, primary screen, biochemical, fluorescence polarization; AID 2280, 2010; Female germline-specific tumor suppressor gld-1 (Caenorhabditis elegans), Q17339; 320,000 tested, 0.44% active; inhibition, % at 5.96 µM; purified GLD-1 + fluorescein TGE RNA;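 active = percent inhibition above a per-plate cutoff, the plate mean of test compounds plus 3 SD, cut at about 30% in these data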
Target sequence (Q17339 whole entry, looked up): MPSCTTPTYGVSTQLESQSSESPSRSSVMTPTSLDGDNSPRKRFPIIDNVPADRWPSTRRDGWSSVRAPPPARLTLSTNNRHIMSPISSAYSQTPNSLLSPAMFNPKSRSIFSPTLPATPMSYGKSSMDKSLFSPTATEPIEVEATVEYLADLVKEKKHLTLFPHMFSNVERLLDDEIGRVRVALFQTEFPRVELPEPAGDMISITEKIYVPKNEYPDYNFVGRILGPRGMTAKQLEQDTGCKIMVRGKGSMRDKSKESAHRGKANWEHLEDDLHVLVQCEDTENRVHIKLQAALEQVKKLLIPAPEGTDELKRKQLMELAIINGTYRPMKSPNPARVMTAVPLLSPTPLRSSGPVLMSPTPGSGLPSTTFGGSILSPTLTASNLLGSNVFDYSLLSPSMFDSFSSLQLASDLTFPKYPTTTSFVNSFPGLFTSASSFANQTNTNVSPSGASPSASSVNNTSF
Numbers stand for hits.

Results for Clc1ccc(OCCCn2cncn2)cc1Cl ?
Mcl1-Bid inh: 55.6; Mcl-1 Bim block: inactive; MCL1-BIM inh: inactive; BCLXL inh: inactive; Mcl1 Noxa PPI: inactive; GLD-1 TGE inh: inactive

How did CCN1CCCc2cc(CN(CCN3CCOCC3)C(=S)Nc3ccc(OC)cc3)ccc21 do in these assays?
Mcl1-Bid inh: inactive; Mcl-1 Bim block: inactive; MCL1-BIM inh: inactive; BCLXL inh: inactive; Mcl1 Noxa PPI: inactive; GLD-1 TGE inh: inactive

What do the screens show for `O=C(NCc1nnc(SCC(=O)N2CCN(c3ccccc3)CC2)o1)c1ccc(F)cc1`?
MCL1-BIM inh: inactive; BCLXL inh: inactive; GLD-1 TGE inh: inactive

Results for N#Cc1c(-c2ccco2)c2c([nH]c1=S)CCCC2 ?
Mcl1-Bid inh: inactive; Mcl-1 Bim block: inactive; MCL1-BIM inh: inactive; BCLXL inh: inactive; Mcl1 Noxa PPI: 59.3; GLD-1 TGE inh: inactive

What do the screens show for `COc1ccc(CN(C(=O)c2snc(C(N)=O)c2N)C(C(=O)NC2CCCC2)c2ccco2)cc1` (stereo not drawn)?
MCL1-BIM inh: inactive; BCLXL inh: inactive; GLD-1 TGE inh: inactive

How did Cc1[nH]c(=S)c(C#N)c2c1CCCC2 do in these assays?
Mcl1-Bid inh: inactive; Mcl-1 Bim block: inactive; MCL1-BIM inh: inactive; BCLXL inh: inactive; Mcl1 Noxa PPI: inactive; GLD-1 TGE inh: inactive

What do the screens show for `CN(C)CC(C(=O)c1ccccc1)c1ccccc1` (stereo not drawn)?
Mcl1-Bid inh: inactive; Mcl-1 Bim block: inactive; MCL1-BIM inh: inactive; BCLXL inh: inactive; Mcl1 Noxa PPI: inactive; GLD-1 TGE inh: inactive

How did CCN1CCN(C(=O)/C(=C/c2ccco2)NC(=O)c2ccccc2)CC1 do in these assays?
MCL1-BIM inh: inactive; BCLXL inh: inactive; GLD-1 TGE inh: inactive

How did COc1cc(-n2cnnn2)ccc1S(=O)(=O)N1CCOCC1 do in these assays?
Mcl1-Bid inh: inactive; Mcl-1 Bim block: inactive; MCL1-BIM inh: inactive; BCLXL inh: 31.9; Mcl1 Noxa PPI: inactive; GLD-1 TGE inh: inactive

Results for COc1ccccc1C1C2CCCCC2(O)CCN1CC(=O)Nc1ccccc1 (stereo not drawn) ?
Mcl1-Bid inh: inactive; Mcl-1 Bim block: inactive; MCL1-BIM inh: inactive; BCLXL inh: inactive; Mcl1 Noxa PPI: inactive; GLD-1 TGE inh: inactive

How did O=C(c1cccc(-c2ccccc2F)c1)N1CC[C@@H](N2CCC(O)CC2)[C@H](O)C1 do in these assays?
MCL1-BIM inh: inactive; BCLXL inh: inactive; GLD-1 TGE inh: inactive

How did CCCCn1c(SCC(=O)c2ccc(O)c(O)c2)nc2ccsc2c1=O do in these assays?
Mcl1-Bid inh: inactive; Mcl-1 Bim block: inactive; MCL1-BIM inh: inactive; BCLXL inh: inactive; Mcl1 Noxa PPI: 55.0; GLD-1 TGE inh: inactive

How did CC(C)(C)C1=CC(=O)C(=O)C(C(C)(C)C)=C1 do in these assays?
Mcl1-Bid inh: inactive; Mcl-1 Bim block: inactive; MCL1-BIM inh: inactive; BCLXL inh: inactive; Mcl1 Noxa PPI: 63.3; GLD-1 TGE inh: inactive

Results for N#Cc1ccsc1NC(=O)C1CC(=O)N(Cc2ccccc2)C1 (stereo not drawn) ?
MCL1-BIM inh: inactive; BCLXL inh: inactive; GLD-1 TGE inh: inactive

How did COc1ccccc1/C=C1/C(=O)N(c2ccccc2)N=C1C do in these assays?
MCL1-BIM inh: inactive; BCLXL inh: inactive; GLD-1 TGE inh: inactive

Results for C=CCOc1ccc(/C=C2\SC(=S)N(C(C(=O)O)c3ccccc3)C2=O)cc1 (stereo not drawn) ?
Mcl1-Bid inh: inactive; Mcl1 Noxa PPI: 71.5

Results for CCCC(C(=O)O)N1C(=O)/C(=C/c2cccn2C)SC1=S (stereo not drawn) ?
Mcl1-Bid inh: inactive; Mcl-1 Bim block: inactive; MCL1-BIM inh: inactive; BCLXL inh: inactive; Mcl1 Noxa PPI: 52.0; GLD-1 TGE inh: inactive

Results for COc1ccc2[nH]c3c(N4CCc5ccccc5C4)ncnc3c2c1 ?
Mcl1-Bid inh: inactive; MCL1-BIM inh: inactive; BCLXL inh: inactive; Mcl1 Noxa PPI: 61.5; GLD-1 TGE inh: inactive

Results for N#CC1(NC(=O)COC(=O)c2cc(O)c3ccccc3c2O)CCCCC1 ?
MCL1-BIM inh: 40.1; BCLXL inh: 30.6; GLD-1 TGE inh: inactive

Results for COc1ccc(/C=C2\C(=O)N(c3c(Cl)cc(Cl)cc3Cl)N=C2NC(=O)c2cccc([N+](=O)[O-])c2)cc1 ?
Mcl1-Bid inh: inactive; Mcl-1 Bim block: inactive; MCL1-BIM inh: inactive; BCLXL inh: inactive; Mcl1 Noxa PPI: 106; GLD-1 TGE inh: inactive

Results for Cc1nc(SCC(=O)Nc2cc(Cl)ccc2[N+](=O)[O-])nc(C)c1C ?
Mcl1-Bid inh: 94.6; Mcl-1 Bim block: inactive; MCL1-BIM inh: inactive; BCLXL inh: inactive; Mcl1 Noxa PPI: inactive; GLD-1 TGE inh: inactive

What do the screens show for `O=C(O)C1C2CCC(C2)C1C(=O)NCCc1cccc(Cl)c1` (stereo not drawn)?
MCL1-BIM inh: inactive; BCLXL inh: inactive; GLD-1 TGE inh: inactive

How did CCc1ccc(C(=O)/C=C/NCc2ccc(F)cc2)cc1 do in these assays?
Mcl1-Bid inh: 53; Mcl-1 Bim block: inactive; MCL1-BIM inh: inactive; BCLXL inh: inactive; Mcl1 Noxa PPI: inactive; GLD-1 TGE inh: inactive

How did FC(F)(F)c1cccc(N2CCN(Cc3cccnc3)CC2)c1 do in these assays?
Mcl1-Bid inh: inactive; Mcl-1 Bim block: inactive; MCL1-BIM inh: inactive; BCLXL inh: inactive; Mcl1 Noxa PPI: inactive; GLD-1 TGE inh: inactive

What do the screens show for `Cc1cccc(-n2cc(CNCCN3CCOC3=O)c(-c3cccc(F)c3)n2)c1`?
Mcl1-Bid inh: inactive; Mcl-1 Bim block: inactive; MCL1-BIM inh: inactive; BCLXL inh: inactive; Mcl1 Noxa PPI: inactive; GLD-1 TGE inh: inactive

What do the screens show for `O=C(COC(=O)/C=C/C(=O)N1CCN(c2ccccc2)CC1)NC(c1ccccc1)c1ccccc1`?
Mcl1-Bid inh: inactive; Mcl-1 Bim block: inactive; MCL1-BIM inh: inactive; BCLXL inh: inactive; Mcl1 Noxa PPI: inactive; GLD-1 TGE inh: inactive

How did COc1cccc(NC(=O)CNC(=O)N2CC(=O)Nc3ccccc32)c1 do in these assays?
MCL1-BIM inh: inactive; BCLXL inh: 44; GLD-1 TGE inh: inactive

How did COc1cc(/C=N\NC(=O)c2ccc(-c3ccccc3)cc2)cc(Br)c1O do in these assays?
MCL1-BIM inh: inactive; BCLXL inh: inactive; GLD-1 TGE inh: inactive

What do the screens show for `NS(=O)(=O)c1ccc(NNC(=O)c2ccc(F)cc2F)cc1`?
Mcl1-Bid inh: inactive; MCL1-BIM inh: inactive; BCLXL inh: inactive; Mcl1 Noxa PPI: inactive; GLD-1 TGE inh: inactive
